According to PubChem BioAssay (Tox21):
Results filed as inconclusive are left out. Active and inactive are the calls of the source. Calls follow the shape of the dose curve; as a rule, active = well fitted cell-killing curve with a large enough effect in the repeat runs (not every such curve was filed as active); inconclusive = weak or mixed curves, or effect the other way; inactive = no such curve, though single readings can be large or run the other way.

Test: qHTS assay to identify small molecule antagonists of the farnesoid-X-receptor (FXR) signaling pathway - cell viability counter screen (AID 743221); also: nearly all actives have a fitted effect of over 50% in size
Conditions: FXR-bla HEK293T viability, CellTiter-Glo luminescence, 16 h; series mostly up to 62.6 µM
Excerpt: National Center for Advancing Translational Sciences [NCATS]
NIH Chemical Genomics Center [NCGC]
U.S. Environmental Protection Agency [EPA]
National Institutes of Environmental Health Sciences [NIEHS]
National Toxicology Program [NTP]
U.S. Food and Drug Administration [FDA]
The farnesoid-X-receptor (FXR), a nuclear hormone receptor, is highly expressed in liver, intestine, kidney and adrenal cortex. Natural ligands of FXR are the bile acids (Cholic acid, Chenodeoxy cholic acid etc). FXR is an important regulator of diverse metabolic pathways, including the bile acid homeostasis, lipid and glucose metabolisms. FXR regulates the expression of target genes by binding either as a monomer or as a heterodimer with the retinoid X receptor (RXR). Numerous studies have reported that FXR exerts protective function during cholestasis, diabetes, liver regeneration, and cancer. To identify compounds that inhibit FXR signaling, GeneBLAzer FXR-UAS-bla HEK 293T cell line (Invitrogen, Carlsbad, CA) containing a beta-lactamase reporter gene under the control of a UAS response element was used to screen the Tox21 10K compound library. The cytotoxicity of the Tox21 compound library against the FXR-bla cell line was tested in parallel by measuring the cell viability using CellTiter-Glo assay in the same wells.
Tox21 Assay Protocol Summary:
FXR-bla cells were dispensed at 5000 cells/5uL/well in 1536-well black wall/clear bottom plates using a Multidrop Combi (Thermo Fisher Scientific, Waltham, MA) dispenser. After the assay plates were incubated at 37 C and 5% CO2 for 5 h, 23 nL of compounds dissolved in DMSO, positive controls or DMSO only was transferred to the assay plate by a Pintool station (Kalypsys, San Diego, CA), followed by addition of 1 uL Chenodeoxycholic acid (50 uM, final concentration in the wells). The assay plates were incubated at 37C for 16 h. After 1 uL of LiveBLAzerTM B/G FRET substrate was added using a Bioraptr Flying Reagent Dispenser (FRD) workstation (Beckman Coulter, Indianapolis, IN), the plates were incubated at room temperature for 2 h, and fluorescence intensity was measured by an Envision plate reader (PerkinElmer, Shelton, CT). For cell viability readout that measures cytotoxicity, 4uL/well of CellTiter-Glo reagent was added into the assay plates using a Bioraptr FRD. After 30 min incubation at room temperature, the luminescence intensity in the plates was measured using a ViewLux plate reader (PerkinElmer).
% is scaled to controls: 0 for no effect and ±100 for the full control effect.

For `COC(=O)c1c(C)cc(O)c(C)c1O`, which outcome is on record?
The outcome was “inactive”.

With `CCNC(=O)C(C)OC(=O)Nc1ccccc1` (stereo not given) as the compound, how does the outcome read?
Its outcome is “inactive”.

For `CCCC[O][Al]([O]CCCC)[O]CCCC`, which outcome is on record?
The outcome was “inactive”.

Which outcome does the source give for `CC(=O)Oc1ccc(C(C)=O)cc1` here?
Its outcome is “inactive”.

For `CC(C)(C)C(=O)NCCCC(=O)O`, which outcome is on record?
Its outcome is “inactive”.

With `CC(O)CCCCn1c(=O)c2c(ncn2C)n(C)c1=O` (stereo not given) as the compound, how does the outcome read?
The outcome was “inactive”.

With `CCOC(=O)[C@H](CCc1ccccc1)N[C@H]1CS[C@H](c2cccs2)CN(CC(=O)O)C1=O` as the compound, how does the outcome read?
Its outcome is “inactive”.

Which outcome does the source give for `CCOC(=O)CN1CCCC1=O` here?
Its outcome is “inactive”.

For `CN(C)CCCN(C)C`, which activity change, negative = cytotoxicity is on record?
Its activity change, negative = cytotoxicity is 0.644% [at 5.95 µM] (inactive).

With `CCc1ccc(CC)cc1` as the compound, how does the outcome read?
The outcome was “inactive”.

For `CC(=O)OCC(=O)[C@@]1(O)CC[C@H]2[C@@H]3CCC4=CC(=O)C=C[C@]4(C)[C@H]3[C@@H](O)C[C@@]21C`, which outcome is on record?
Its outcome is “inactive”.

For `CN(C)c1cc(NC(=O)CNC(C)(C)C)c(O)c2c1C[C@H]1C[C@H]3[C@H](N(C)C)C(=O)C(C(N)=O)=C(O)[C@@]3(O)C(=O)C1=C2O`, which outcome is on record?
Its outcome is “inactive”.

For `CC/C=C/CCCCCCCCCCOC(C)=O`, which outcome is on record?
Its outcome is “inactive”.

With `C/C=C/C(=O)CCCC` as the compound, how does the outcome read?
Its outcome is “inactive”.

Which outcome does the source give for `Cc1ccc2ccccc2n1` here?
Its outcome is “inactive”.

For `C[C@@H]1CC[C@@]2(OC1)O[C@H]1C[C@H]3[C@@H]4CC[C@H]5C[C@@H](O)CC[C@]5(C)[C@H]4CC(=O)[C@]3(C)[C@H]1[C@@H]2C`, which activity change, negative = cytotoxicity is on record?
Its activity change, negative = cytotoxicity is 4.76% [at 5.95 µM] (inactive).

For `N[C@H]1C(O)O[C@H](CO)[C@@H](O)[C@@H]1O` (stereo not given in full), which outcome is on record?
Its outcome is “inactive”.

With `C=CCn1cc[n+](C)c1` as the compound, how does the outcome read?
Its outcome is “inactive”.

With `CC(O)C(CO)C(C)O` (stereo not given) as the compound, how does the outcome read?
The outcome was “inactive”.

Which outcome does the source give for `Cc1cc(O)c(Cl)cc1C` here?
The outcome was “inactive”.

For `CCCC(=O)C(CC)Sc1ccoc1C` (stereo not given), which outcome is on record?
Its outcome is “inactive”.

Which outcome does the source give for `CCCCCCCCOCCC#N` here?
The outcome was “inactive”.

With `CCOCCOCCOC(C)=O` as the compound, how does the outcome read?
Its outcome is “inactive”.

For `CC(CC(=O)Cl)CC(C)(C)C` (stereo not given), which outcome is on record?
The outcome was “inactive”.

With `Cc1nc2ccc(Cl)cc2[nH]1` as the compound, how does the outcome read?
The outcome was “inactive”.

Which outcome does the source give for `CC[N+](C)(CC)CC` here?
Its outcome is “inactive”.

For `CC(C)(C)c1ccc(N)cc1`, which outcome is on record?
Its outcome is “inactive”.

For `CCO/C=C1\N=C(c2ccccc2)OC1=O`, which outcome is on record?
Its outcome is “inactive”.

With `CCCc1ccc(O)c(OC)c1` as the compound, how does the outcome read?
Its outcome is “inactive”.

For `N#Cc1ccccc1C#N`, which outcome is on record?
The outcome was “inactive”.

With `CC/C=C\CCOC(=O)c1ccccc1` as the compound, how does the outcome read?
Its outcome is “inactive”.

Which outcome does the source give for `CCC(=O)OCCOc1ccccc1` here?
Its outcome is “inactive”.

For `N=C(N)S(=O)O`, which outcome is on record?
The outcome was “inactive”.

Which outcome does the source give for `CSC(=O)c1cccc2nnsc12` here?
Its outcome is “inactive”.

For `Cc1ccc(S(=O)(=O)NC(=O)NN2CC3CCCC3C2)cc1` (stereo not given), which outcome is on record?
Its outcome is “inactive”.

With `Cc1nnc(C(=O)NC(C)(C)c2nc(C(=O)NCc3ccc(F)cc3)c(O)c(=O)n2C)o1` as the compound, how does the outcome read?
Its outcome is “inactive”.

For `c1cc2ccc3ccc4ccc5cccc6c(c1)c2c3c4c56`, which activity change, negative = cytotoxicity is on record?
The activity change, negative = cytotoxicity was 2.77% [at 2.69 µM] (inactive).

With `C/C=C(\C)C(=O)OC/C=C(\C)CCC=C(C)C` as the compound, how does the outcome read?
Its outcome is “inactive”.

For `CC(=O)OC1CCC(C(C)(C)C)CC1` (stereo not given), which outcome is on record?
Its outcome is “inactive”.

With `Cc1ccccc1OCC(=O)O` as the compound, how does the outcome read?
Its outcome is “inactive”.
